In PubChem BioAssay (Tox21):
Results filed as inconclusive are left out. Entries that show only a call come without a potency. Calls of active or inactive are those of the source. The call rests on the fitted dose curve; in most records, active means well fitted cell-killing curve with a large enough effect in the repeat runs; inconclusive means weak or mixed curves, or effect the other way; inactive means flat fitted curve, though single readings scatter.

assay: qHTS assay to identify small molecule antagonists of the androgen receptor (AR) signaling pathway using the MDA cell line - cell viability counter screen (AID 743041; further: nearly all actives have a fitted effect of over 45% in size); details: MDA-kb2 viability, CellTiter-Fluor, 16 h, cells co-treated with R1881 androgen agonist; series mostly up to 70.3 µM
Source text: National Center for Advancing Translational Sciences [NCATS]
NIH Chemical Genomics Center [NCGC]
U.S. Environmental Protection Agency [EPA]
National Institutes of Environmental Health Sciences [NIEHS]
National Toxicology Program [NTP]
U.S. Food and Drug Administration [FDA]
Androgen receptor (AR), a nuclear hormone receptor, plays a critical role in AR-dependent prostate cancer and other androgen related diseases. Endocrine disrupting chemicals (EDCs) and their interactions with steroid hormone receptors like AR may cause disruption of normal endocrine function as well as interfere with metabolic homeostasis, reproduction, developmental and behavioral functions. To identify the compounds that inhibit AR signaling, MDA-kb2 AR-luc cell line (from ATCC, deposited by Wilson et al.) was used to screen the Tox21 10K compound library. MDA-kb2 AR-luc cell line is human breast carcinoma cell line that was stably transfected with a luciferase reporter gene under control of the MMTV promoter containing response elements for both androgen receptor (AR) and glucocorticoid receptor (GR). The cytotoxicity of the Tox21 compound library against the MDA-kb2 AR-luc cell line was tested in parallel by measuring the cell viability using CellTiter-Fluor assay (Promega, Madison, WI) in the same wells.
Tox21 Assay Protocol Summary:
MDA-kb2 AR-luc cells were dispensed at 3,000 cells/4 uL/well of culture medium into white wall/solid-bottom 1536-well plates using a Multidrop Combi (ThermoFisher Scientific, Waltham, MA) dispenser. After the assay plates were incubated at a 37C and 0% CO2 for 5 hr, 23 nL of compounds dissolved in DMSO, positive controls or DMSO only was transferred to the assay plate by a Pintool station (Kalypsys, San Diego, CA), followed by addition of 1 uL of agonist (R1881) in culture medium using a Bioraptr Flying Reagent Dispenser (FRD) workstation (Beckman Coulter, Indianapolis, IN, USA). The plates were incubated at a 37C and 0% CO2 for 16 h. After 15.5 h incubation, 1uL of CellTiter-Fluor reagent (Promega) was added using a Bioraptr FRD to each plate for measuring cytotoxicity. The fluorescence intensity was quantified on a ViewLux plate reader (PerkinElmer, Shelton, CT) following 30 min incubation at 37C and 0% CO2.
Potency means the concentration at half of the fitted maximal effect.

| Structure (SMILES) | Potency |
| --- | --- |
| O=C1NCCN1 | inactive |
| Cc1nc2ccccc2s1 | inactive |
| CCCOC(=O)c1ccc(N)cc1 | inactive |
| CCCCC(=O)O[C@]1(C(=O)CO)CC[C@H]2[C@@H]3CCC4=CC(=O)CC[C@]4(C)[C@H]3[C@@H](O)C[C@@]21C | inactive |
| CCC(C)(C)C1CCC(O)CC1 (stereo not given) | inactive |
| Cc1occc1C(=O)Nc1ccc(C(=O)N2CCC(F)(F)/C(=C\C(=O)N3CCC(N4CCCCC4)CC3)c3ccccc32)cc1 | inactive |
| CCN(CC)CCNC(=O)c1ccc(NC(C)=O)cc1 | inactive |
| CCCCC(CC)COC(=O)COc1ccc(Cl)cc1C (stereo not given) | inactive |
| CC(C)c1nnc2ccc(-c3ocnc3-c3cc(F)ccc3F)cn12 | inactive |
| c1cnc2c(n1)CCCC2 | inactive |
| CC1=CC(=O)CC(C)(C)C1(O)/C=C/C(C)=C\C(=O)O (stereo not given) | inactive |
| CN1CCN(c2c(F)cc3c(=O)c(C(=O)O)cn4c3c2OCN4C)CC1 | inactive |
| CCC(C)(O)CCC=C(C)C (stereo not given) | inactive |
| CN1CCN(CCCN2c3ccccc3Sc3ccc(S(=O)(=O)N(C)C)cc32)CC1 | inactive |
| C1COCO1 | inactive |
| NC(=O)Nc1ccc(Cl)c(Cl)c1 | inactive |
| c1ccc(COCc2ccccc2)cc1 | inactive |
| COc1ccccc1N=Nc1c(S(=O)(=O)O)cc2cc(S(=O)(=O)O)cc(NC(C)=O)c2c1O | 45.7 µM (active) |
| OCCSc1ccccc1 | inactive |
| Cc1cc(C(=C2C=CC(=Nc3ccc(S(=O)(=O)O)cc3S(=O)(=O)O)C=C2)c2ccc(Nc3ccc(S(=O)(=O)O)cc3)cc2)ccc1N | inactive |

| Structure (SMILES) | Potency |
| --- | --- |
| CCCCCCCCCCCCCCC[C@H](O)[C@@H](N)CO | inactive |
| O=Cc1c(Cl)cccc1Cl | inactive |
| CC1CC(O)CC(C)(C)C1 (stereo not given) | inactive |
| O=C(O)c1cccnc1C(=O)O | inactive |
| Cc1c(C(=O)NN2CCCCC2)nn(-c2ccc(Cl)cc2Cl)c1-c1ccc(Cl)cc1 | inactive |
| CCOC(=O)OCC | inactive |
| CCCCCCCCCCOS(=O)(=O)O | inactive |
| CCCCCCOC(=O)CCCCCCCC(=O)OCCCCCC | inactive |
| C=CC(=O)NCOCC(C)C | inactive |
| O=C(O)c1cccc(O)c1 | inactive |
| C[N+](C)(C)CCOC(N)=O | inactive |
| Cc1ccc(S)cc1 | inactive |
| CC1=C(/C=C/C(C)=C\C=C\C(C)=C\C(=O)O)C(C)(C)CCC1 | inactive |
| CCCCC(CC)CNCC(CC)CCCC (stereo not given) | inactive |
| CCCCC(=O)O[C@]1(C(=O)CO)[C@@H](C)C[C@H]2[C@@H]3CCC4=CC(=O)C=C[C@]4(C)[C@@]3(F)[C@@H](O)C[C@@]21C | inactive |
| Oc1cc(O)c(Cl)cc1Cl | inactive |
| CCc1c2c(nc3ccc(OC(=O)N4CCC(N5CCCCC5)CC4)cc13)-c1cc3c(c(=O)n1C2)COC(=O)[C@]3(O)CC | inactive |
| CCc1nn(CCCN2CCN(c3cccc(Cl)c3)CC2)c(=O)n1CCOc1ccccc1 | 22.1 µM (active) |
| O=C(CCCN1CCC(O)(c2ccc(Br)cc2)CC1)c1ccc(F)cc1 | inactive |
| CCCc1c(OCCCOc2ccc(OCC(=O)O)cc2)ccc(C(C)=O)c1O | inactive |
